Source: ChEMBL document CHEMBL1961873, “Compounds: GSK PKIS; Assays: Nanosyn kinase panel” (2012)

Columns and labels:
[1] = target: Sphingosine kinase 1 (Homo sapiens) (UniProt Q9NYA1); details: at 1 µM;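 further: mean SPHK1 inhibition value reported from the GSK PKIS kinase panel screen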
[2] = target: T1, Sphingosine kinase 2 (Homo sapiens) (UniProt Q9NRA0); details: at 0.1 µM
T1 sequence (whole entry): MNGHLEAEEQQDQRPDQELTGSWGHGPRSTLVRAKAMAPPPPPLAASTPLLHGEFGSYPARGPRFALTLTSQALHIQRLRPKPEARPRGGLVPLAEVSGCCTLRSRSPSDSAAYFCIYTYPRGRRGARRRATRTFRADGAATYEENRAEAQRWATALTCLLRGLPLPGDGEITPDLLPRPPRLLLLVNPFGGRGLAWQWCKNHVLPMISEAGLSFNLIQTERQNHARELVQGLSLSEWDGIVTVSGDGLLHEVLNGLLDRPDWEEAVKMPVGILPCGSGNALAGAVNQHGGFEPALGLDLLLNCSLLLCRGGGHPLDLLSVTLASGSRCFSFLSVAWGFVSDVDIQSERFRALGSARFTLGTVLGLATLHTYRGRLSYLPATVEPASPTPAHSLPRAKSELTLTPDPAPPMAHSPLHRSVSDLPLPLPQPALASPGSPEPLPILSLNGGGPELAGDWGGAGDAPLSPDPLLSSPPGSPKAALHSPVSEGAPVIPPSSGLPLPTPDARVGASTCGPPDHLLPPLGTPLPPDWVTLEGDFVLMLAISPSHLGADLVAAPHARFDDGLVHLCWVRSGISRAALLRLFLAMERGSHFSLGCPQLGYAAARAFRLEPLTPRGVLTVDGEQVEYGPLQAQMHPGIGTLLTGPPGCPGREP

[3] = target: T1, Sphingosine kinase 2 (Homo sapiens); details: at 1 µM
[4] = target: Casein kinase II subunit alpha (Homo sapiens) (UniProt P68400); details: at 1 µM;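 further: reported value is the mean CK2 inhibition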
[5] = target: T2, Inhibitor of nuclear factor kappa-B kinase subunit alpha (Homo sapiens) (UniProt O15111); details: at 0.1 µM
T2 sequence (whole entry): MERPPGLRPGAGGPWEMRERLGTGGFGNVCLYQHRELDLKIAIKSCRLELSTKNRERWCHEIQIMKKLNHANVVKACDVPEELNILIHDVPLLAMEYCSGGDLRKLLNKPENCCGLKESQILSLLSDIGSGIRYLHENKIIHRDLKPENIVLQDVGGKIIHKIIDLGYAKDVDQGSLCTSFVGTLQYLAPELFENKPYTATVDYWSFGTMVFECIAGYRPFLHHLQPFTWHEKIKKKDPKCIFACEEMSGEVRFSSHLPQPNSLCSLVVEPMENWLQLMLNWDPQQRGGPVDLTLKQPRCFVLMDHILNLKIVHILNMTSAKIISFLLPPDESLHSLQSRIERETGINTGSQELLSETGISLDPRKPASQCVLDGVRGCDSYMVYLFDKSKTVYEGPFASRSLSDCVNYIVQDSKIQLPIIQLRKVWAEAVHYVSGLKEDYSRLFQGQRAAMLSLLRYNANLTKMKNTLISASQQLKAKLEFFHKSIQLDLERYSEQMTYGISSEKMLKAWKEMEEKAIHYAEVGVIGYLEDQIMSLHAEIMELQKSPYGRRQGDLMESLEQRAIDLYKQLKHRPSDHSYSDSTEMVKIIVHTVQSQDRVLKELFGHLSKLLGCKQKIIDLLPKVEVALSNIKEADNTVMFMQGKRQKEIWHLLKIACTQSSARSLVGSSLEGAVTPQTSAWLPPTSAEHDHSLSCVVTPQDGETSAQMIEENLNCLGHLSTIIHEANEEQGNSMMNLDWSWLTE

[6] = target: T2, Inhibitor of nuclear factor kappa-B kinase subunit alpha (Homo sapiens); details: at 1 µM
[7] = target: T3, Inhibitor of nuclear factor kappa-B kinase subunit beta (Homo sapiens) (UniProt O14920); details: at 0.1 µM
T3 sequence (whole entry): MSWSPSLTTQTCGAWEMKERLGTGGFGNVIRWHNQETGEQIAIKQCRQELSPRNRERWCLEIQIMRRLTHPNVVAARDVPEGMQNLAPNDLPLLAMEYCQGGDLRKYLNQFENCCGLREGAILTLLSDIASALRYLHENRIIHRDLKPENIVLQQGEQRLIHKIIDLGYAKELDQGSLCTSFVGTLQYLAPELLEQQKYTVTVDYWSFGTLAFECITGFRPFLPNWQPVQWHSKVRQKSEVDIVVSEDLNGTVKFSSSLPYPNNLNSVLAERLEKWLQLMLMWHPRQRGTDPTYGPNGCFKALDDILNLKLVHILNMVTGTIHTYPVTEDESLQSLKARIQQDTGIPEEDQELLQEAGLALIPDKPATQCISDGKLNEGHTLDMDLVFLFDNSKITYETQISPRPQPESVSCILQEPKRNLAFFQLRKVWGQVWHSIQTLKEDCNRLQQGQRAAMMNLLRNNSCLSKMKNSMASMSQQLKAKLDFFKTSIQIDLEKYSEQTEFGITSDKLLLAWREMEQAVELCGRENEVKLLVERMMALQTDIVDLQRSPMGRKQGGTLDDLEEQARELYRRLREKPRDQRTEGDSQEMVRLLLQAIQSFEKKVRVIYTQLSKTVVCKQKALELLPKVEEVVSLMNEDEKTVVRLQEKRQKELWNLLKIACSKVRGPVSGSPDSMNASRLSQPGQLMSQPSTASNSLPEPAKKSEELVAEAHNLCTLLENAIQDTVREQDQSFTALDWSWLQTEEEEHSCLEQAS

[8] = target: T3, Inhibitor of nuclear factor kappa-B kinase subunit beta (Homo sapiens); details: at 1 µM
[9] = target: T4, Inhibitor of nuclear factor kappa-B kinase subunit epsilon (Homo sapiens) (UniProt Q14164); details: at 0.1 µM
T4 sequence (whole entry): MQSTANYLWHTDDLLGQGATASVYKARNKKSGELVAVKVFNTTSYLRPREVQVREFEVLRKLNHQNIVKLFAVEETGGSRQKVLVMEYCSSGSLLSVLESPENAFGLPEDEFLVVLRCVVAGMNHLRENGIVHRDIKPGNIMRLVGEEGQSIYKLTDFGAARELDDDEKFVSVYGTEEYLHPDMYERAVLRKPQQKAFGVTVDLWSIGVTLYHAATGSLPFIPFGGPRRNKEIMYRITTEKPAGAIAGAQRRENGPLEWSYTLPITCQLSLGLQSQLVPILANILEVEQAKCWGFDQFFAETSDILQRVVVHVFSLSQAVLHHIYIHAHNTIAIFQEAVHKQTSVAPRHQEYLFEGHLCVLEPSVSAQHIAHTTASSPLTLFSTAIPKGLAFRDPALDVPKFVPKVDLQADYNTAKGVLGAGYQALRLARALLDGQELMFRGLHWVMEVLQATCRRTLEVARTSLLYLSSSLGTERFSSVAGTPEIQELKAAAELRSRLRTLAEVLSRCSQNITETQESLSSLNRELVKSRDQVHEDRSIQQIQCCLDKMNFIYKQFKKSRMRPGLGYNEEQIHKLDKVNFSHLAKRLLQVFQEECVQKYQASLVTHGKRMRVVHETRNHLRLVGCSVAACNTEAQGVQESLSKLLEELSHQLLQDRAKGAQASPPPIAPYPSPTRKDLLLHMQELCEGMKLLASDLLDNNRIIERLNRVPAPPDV

[10] = target: T4, Inhibitor of nuclear factor kappa-B kinase subunit epsilon (Homo sapiens); details: at 1 µM
[11] = target: T5, Serine/threonine-protein kinase Nek1 (Homo sapiens) (UniProt Q96PY6); details: at 0.1 µM
T5 sequence (whole entry): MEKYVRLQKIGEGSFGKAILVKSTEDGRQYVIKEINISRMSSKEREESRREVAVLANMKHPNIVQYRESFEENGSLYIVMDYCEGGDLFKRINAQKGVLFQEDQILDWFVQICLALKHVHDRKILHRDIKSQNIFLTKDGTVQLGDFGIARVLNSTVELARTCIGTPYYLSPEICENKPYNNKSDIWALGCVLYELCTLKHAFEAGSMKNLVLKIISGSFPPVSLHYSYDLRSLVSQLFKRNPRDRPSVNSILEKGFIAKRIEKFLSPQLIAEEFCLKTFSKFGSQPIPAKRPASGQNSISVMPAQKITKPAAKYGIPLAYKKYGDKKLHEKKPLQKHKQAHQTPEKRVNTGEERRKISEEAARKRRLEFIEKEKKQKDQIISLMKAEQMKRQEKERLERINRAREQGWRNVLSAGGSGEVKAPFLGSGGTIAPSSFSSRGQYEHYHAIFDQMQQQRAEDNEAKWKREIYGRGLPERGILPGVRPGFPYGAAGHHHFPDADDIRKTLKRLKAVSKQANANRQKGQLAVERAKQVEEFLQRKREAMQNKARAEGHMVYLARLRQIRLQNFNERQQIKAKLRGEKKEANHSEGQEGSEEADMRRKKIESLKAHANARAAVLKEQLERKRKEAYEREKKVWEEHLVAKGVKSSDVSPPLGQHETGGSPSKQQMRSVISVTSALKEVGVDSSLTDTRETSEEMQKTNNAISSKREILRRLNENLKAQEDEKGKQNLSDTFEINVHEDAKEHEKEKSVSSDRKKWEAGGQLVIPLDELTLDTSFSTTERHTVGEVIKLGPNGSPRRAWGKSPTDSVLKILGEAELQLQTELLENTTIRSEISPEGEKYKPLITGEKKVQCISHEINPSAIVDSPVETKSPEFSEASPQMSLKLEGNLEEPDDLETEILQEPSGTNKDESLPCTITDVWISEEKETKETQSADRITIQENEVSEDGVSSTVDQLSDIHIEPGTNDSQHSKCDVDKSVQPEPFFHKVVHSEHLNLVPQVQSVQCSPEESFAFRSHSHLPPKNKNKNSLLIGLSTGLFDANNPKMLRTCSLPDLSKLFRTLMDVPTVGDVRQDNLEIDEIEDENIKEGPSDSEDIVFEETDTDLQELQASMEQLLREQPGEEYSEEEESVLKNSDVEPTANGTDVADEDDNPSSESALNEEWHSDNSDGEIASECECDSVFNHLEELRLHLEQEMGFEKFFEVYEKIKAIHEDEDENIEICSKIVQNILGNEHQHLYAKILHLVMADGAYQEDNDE

[12] = target: T5, Serine/threonine-protein kinase Nek1 (Homo sapiens); details: at 1 µM
[13] = target: T6, Serine/threonine-protein kinase Nek2 (Homo sapiens) (UniProt P51955); details: at 0.1 µM
T6 sequence (whole entry): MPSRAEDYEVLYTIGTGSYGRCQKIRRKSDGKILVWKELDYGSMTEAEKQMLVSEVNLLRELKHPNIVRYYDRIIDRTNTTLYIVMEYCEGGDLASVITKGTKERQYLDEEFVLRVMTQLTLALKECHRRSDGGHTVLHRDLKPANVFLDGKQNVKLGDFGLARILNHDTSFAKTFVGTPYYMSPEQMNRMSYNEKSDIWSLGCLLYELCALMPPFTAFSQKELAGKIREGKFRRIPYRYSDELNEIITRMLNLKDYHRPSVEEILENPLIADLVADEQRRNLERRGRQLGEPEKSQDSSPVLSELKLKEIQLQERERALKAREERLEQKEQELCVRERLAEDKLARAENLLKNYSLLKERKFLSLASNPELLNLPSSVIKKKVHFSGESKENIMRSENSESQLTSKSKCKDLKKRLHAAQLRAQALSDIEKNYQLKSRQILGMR

[14] = target: T6, Serine/threonine-protein kinase Nek2 (Homo sapiens); details: at 1 µM
[15] = target: Serine/threonine-protein kinase Nek6 (Homo sapiens) (UniProt Q9HC98); details: at 0.1 µM
[16] = target: Serine/threonine-protein kinase Nek6 (Homo sapiens) (UniProt Q9HC98); details: at 1 µM
[17] = target: Serine/threonine-protein kinase Nek7 (Homo sapiens) (UniProt Q8TDX7); details: at 0.1 µM
[18] = target: Serine/threonine-protein kinase Nek7 (Homo sapiens) (UniProt Q8TDX7); details: at 1 µM
[19] = target: T7, Serine/threonine-protein kinase Nek9 (Homo sapiens) (UniProt Q8TD19); details: at 0.1 µM;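 further: reported value is the mean percent inhibition of NEK9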
T7 sequence (whole entry): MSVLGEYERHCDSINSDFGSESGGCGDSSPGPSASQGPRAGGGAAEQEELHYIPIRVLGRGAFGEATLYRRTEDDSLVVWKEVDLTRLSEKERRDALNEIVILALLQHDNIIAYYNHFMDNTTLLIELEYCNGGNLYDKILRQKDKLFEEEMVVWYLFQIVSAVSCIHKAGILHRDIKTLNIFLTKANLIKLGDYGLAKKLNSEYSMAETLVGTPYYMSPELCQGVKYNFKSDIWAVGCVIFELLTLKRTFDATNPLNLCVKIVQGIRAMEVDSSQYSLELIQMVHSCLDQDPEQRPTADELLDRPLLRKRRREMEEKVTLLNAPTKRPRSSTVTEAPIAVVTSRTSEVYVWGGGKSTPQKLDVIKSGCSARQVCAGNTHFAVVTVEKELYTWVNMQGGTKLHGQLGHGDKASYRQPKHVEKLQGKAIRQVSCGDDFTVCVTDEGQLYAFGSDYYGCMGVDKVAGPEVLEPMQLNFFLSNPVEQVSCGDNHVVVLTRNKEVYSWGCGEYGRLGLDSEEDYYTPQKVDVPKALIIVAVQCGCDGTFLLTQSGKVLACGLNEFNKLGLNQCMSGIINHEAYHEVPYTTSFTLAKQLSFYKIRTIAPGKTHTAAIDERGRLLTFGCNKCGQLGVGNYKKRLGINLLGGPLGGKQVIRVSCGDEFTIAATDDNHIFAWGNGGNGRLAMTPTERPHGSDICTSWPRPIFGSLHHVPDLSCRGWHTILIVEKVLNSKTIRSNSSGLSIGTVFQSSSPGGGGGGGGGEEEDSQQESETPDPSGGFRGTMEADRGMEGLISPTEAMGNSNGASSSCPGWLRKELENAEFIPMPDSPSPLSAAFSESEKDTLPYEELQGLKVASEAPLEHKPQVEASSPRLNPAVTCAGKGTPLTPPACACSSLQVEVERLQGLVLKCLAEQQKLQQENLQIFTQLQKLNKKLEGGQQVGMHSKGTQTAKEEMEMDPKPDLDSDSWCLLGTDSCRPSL

Chain of Serine/threonine-protein kinase Nek6 (Homo sapiens) (Q9HC98 whole entry): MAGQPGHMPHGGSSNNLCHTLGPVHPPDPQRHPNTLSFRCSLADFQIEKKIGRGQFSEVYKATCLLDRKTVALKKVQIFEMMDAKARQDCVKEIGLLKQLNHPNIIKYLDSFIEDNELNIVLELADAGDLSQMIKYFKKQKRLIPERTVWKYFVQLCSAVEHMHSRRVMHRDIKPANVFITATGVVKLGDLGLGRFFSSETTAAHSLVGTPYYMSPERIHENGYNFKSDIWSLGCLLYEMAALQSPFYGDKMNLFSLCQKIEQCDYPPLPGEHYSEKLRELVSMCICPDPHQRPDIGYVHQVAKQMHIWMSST
Chain of Serine/threonine-protein kinase Nek7 (Homo sapiens) (Q8TDX7 whole entry, looked up): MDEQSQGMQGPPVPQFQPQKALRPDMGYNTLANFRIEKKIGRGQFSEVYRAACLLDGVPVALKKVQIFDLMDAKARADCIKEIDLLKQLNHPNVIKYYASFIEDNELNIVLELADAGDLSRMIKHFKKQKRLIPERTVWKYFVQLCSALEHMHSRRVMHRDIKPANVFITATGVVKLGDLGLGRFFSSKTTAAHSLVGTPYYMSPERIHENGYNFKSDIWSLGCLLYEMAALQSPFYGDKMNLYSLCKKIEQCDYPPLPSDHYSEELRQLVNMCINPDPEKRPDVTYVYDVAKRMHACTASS
Chain of Sphingosine kinase 1 (Homo sapiens) (Q9NYA1 whole entry): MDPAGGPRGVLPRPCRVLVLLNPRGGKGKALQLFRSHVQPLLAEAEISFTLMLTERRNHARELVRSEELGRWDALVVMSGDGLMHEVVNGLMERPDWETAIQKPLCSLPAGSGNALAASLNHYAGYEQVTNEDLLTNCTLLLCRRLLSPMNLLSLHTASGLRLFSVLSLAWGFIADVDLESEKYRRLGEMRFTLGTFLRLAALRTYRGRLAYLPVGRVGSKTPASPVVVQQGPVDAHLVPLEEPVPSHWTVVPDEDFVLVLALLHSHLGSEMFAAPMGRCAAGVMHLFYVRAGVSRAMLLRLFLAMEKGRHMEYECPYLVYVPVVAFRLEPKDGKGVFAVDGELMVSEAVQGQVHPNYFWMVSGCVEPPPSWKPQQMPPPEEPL
Chain of Casein kinase II subunit alpha (Homo sapiens) (P68400 whole entry, looked up): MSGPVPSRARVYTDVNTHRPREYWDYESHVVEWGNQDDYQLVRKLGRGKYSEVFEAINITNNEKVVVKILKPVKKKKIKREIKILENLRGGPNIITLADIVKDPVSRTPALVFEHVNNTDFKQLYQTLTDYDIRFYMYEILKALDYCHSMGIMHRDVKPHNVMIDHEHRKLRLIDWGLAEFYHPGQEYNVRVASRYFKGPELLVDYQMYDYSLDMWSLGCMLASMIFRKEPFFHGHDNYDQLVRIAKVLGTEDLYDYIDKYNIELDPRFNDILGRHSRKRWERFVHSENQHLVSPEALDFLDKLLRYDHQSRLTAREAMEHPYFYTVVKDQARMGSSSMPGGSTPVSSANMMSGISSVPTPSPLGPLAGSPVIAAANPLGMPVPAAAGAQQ

For `N#Cc1ccc(Oc2nccc(-c3c(-c4ccc(F)cc4)ncn3C3CCNCC3)n2)cc1`, the inhibition [1] was 0.37%, the inhibition [2] was -1.27% and the inhibition [3] was -0.57%. For the same compound, the inhibition [4] was 4.89%, the inhibition [5] was 11.3% and the inhibition [6] was 4.73%. The inhibition [7] was 8.59%, the inhibition [8] was 5.99% and the inhibition [9] was 9.95%. The inhibition [10] was 5.32%, the inhibition [11] was 2.19% and the inhibition [12] was 2.49%. The inhibition [13] was 4.13%, the inhibition [14] was 4.63% and the inhibition [15] was 3.13%. The inhibition [16] was 3.68%, the inhibition [17] was 3.62% and the inhibition [18] was 6.16%. For the same compound, the inhibition [19] was 9.06%.
